Test results reported in PubChem BioAssay AID1159580 (chemical genetic matrix, 2015).
Where “and” joins values, the source holds several entries; their conditions need not be identical. Equal values may be shown once. Hit rate of the full screen: of about 5,500 compounds, about 2,000 (36%) were called active. Not shown: some 18% with an inconclusive outcome. Cut-off read from the data, not from the text of the source: active = normalized growth mostly below about 0.91 (no sharp cut-off); inconclusive = no clear call, values can overlap the other calls; inactive = mostly above about 0.92. The list shows a part of the results.

Test: chemical genetic growth profiling, strain panel (AID 1159580);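 note: tested at 20 µM; growth read once vehicle control cultures reached saturation at 30 °C; 1 = growth at the plate median or of vehicle wells; lower values mean less growth of the strain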
Conditions: growth OD

Measured: normalized growth

CC[C@H]1OC(=O)[C@H](C)[C@@H](O[C@H]2C[C@@](C)(OC)[C@@H](O)[C@H](C)O2)[C@H](C)[C@@H](O[C@@H]2O[C@H](C)C[C@H](N(C)C)[C@H]2O)[C@](C)(O)C[C@@H](C)CN(C)[C@H](C)[C@@H](O)[C@]1(C)O
inactive: S. cerevisiae deletion strains, locus YAL013W, strain DEP1, stronger effect = lower value 0.993 | S. cerevisiae deletion strains, locus YBR021W, strain FUR4, stronger effect = lower value 0.96 | S. cerevisiae deletion strains, locus YBR229C, strain ROT2, stronger effect = lower value 0.988 | S. cerevisiae deletion strains, locus YCL029C, strain bik1, stronger effect = lower value 0.962 | S. cerevisiae deletion strains, locus YDL035C, strain GPR1, stronger effect = lower value 0.969 | S. cerevisiae deletion strains, locus YDL074C, strain BRE1, stronger effect = lower value 1.01 | S. cerevisiae deletion strains, locus YDL101C, strain DUN1, stronger effect = lower value 0.987 | S. cerevisiae deletion strains, locus YDL134C, strain PPH21, stronger effect = lower value 0.993 | S. cerevisiae deletion strains, locus YDL185W, strain tfp1, stronger effect = lower value 0.962 | S. cerevisiae deletion strains, locus YDL192W, strain arf1, stronger effect = lower value 0.96 | S. cerevisiae deletion strains, locus YDR101C, strain arx1, stronger effect = lower value 0.972 | S. cerevisiae deletion strains, locus YDR150W, strain NUM1, stronger effect = lower value 1 | S. cerevisiae deletion strains, locus YDR162C, strain NBP2, stronger effect = lower value 1.01 | S. cerevisiae deletion strains, locus YDR318W, strain mcm21, stronger effect = lower value 0.948 | S. cerevisiae deletion strains, locus YDR388W, stronger effect = lower value 0.978 | S. cerevisiae deletion strains, locus YDR502C, strain sam2, stronger effect = lower value 0.984 | S. cerevisiae deletion strains, locus YEL061C, strain CIN8, stronger effect = lower value 0.996 | S. cerevisiae deletion strains, locus YER110C, stronger effect = lower value 0.972 | S. cerevisiae deletion strains, locus YER155C, strain BEM2, stronger effect = lower value 0.991 | S. cerevisiae deletion strains, locus YER167W, strain BCK2, stronger effect = lower value 0.964 | S. cerevisiae deletion strains, locus YGL078C, strain dbp3, stronger effect = lower value 0.979 | S. cerevisiae deletion strains, locus YGL086W, strain mad1, stronger effect = lower value 0.951 | S. cerevisiae deletion strains, locus YGL248W, strain PDE1, stronger effect = lower value 0.992 | S. cerevisiae deletion strains, locus YGR078C, strain PAC10, stronger effect = lower value 1.02 | S. cerevisiae deletion strains, locus YGR135W, strain pre9, stronger effect = lower value 0.986 | S. cerevisiae deletion strains, locus YGR229C, strain SMI1, stronger effect = lower value 0.988 | S. cerevisiae deletion strains, locus YGR252W, strain gcn5, stronger effect = lower value 0.876 | S. cerevisiae deletion strains, locus YHR030C, strain SLT2, stronger effect = lower value 0.988 and 0.962 | S. cerevisiae deletion strains, locus YHR079C, strain IRE1 (second series), stronger effect = lower value 0.965 | S. cerevisiae deletion strains, locus YHR079C, strain IRE1, stronger effect = lower value 0.965 | S. cerevisiae deletion strains, locus YHR094C, strain hxt1, stronger effect = lower value 0.969 | S. cerevisiae deletion strains, locus YHR129C, strain ARP1, stronger effect = lower value 0.996 | S. cerevisiae deletion strains, locus YHR200W, strain rpn10, stronger effect = lower value 0.977 | S. cerevisiae deletion strains, locus YIL066C, strain RNR3, stronger effect = lower value 0.987 | S. cerevisiae deletion strains, locus YIL073C, strain SPO22, stronger effect = lower value 0.895 | S. cerevisiae deletion strains, locus YIL125W, strain kgd1, stronger effect = lower value 0.983 | S. cerevisiae deletion strains, locus YIR030C, strain dcg1, stronger effect = lower value 0.975 | S. cerevisiae deletion strains, locus YJL095W, strain BCK1, stronger effect = lower value 1.03 and 0.999 | S. cerevisiae deletion strains, locus YJL134W, strain LCB3, stronger effect = lower value 0.992 | S. cerevisiae deletion strains, locus YJL168C, strain set2, stronger effect = lower value 0.979 | S. cerevisiae deletion strains, locus YJL187C, strain SWE1 (second series), stronger effect = lower value 0.993 | S. cerevisiae deletion strains, locus YJR043C, strain POL32, stronger effect = lower value 0.966 | S. cerevisiae deletion strains, locus YJR066W, strain TOR1, stronger effect = lower value 0.956 | S. cerevisiae deletion strains, locus YJR075W, strain HOC1, stronger effect = lower value 1 | S. cerevisiae deletion strains, locus YKL009W, strain mrt4, stronger effect = lower value 0.992 | S. cerevisiae deletion strains, locus YKL068W, stronger effect = lower value 0.995 | S. cerevisiae deletion strains, locus YKL085W, strain MDH1 (second series), stronger effect = lower value 0.974 | S. cerevisiae deletion strains, locus YKL085W, strain MDH1, stronger effect = lower value 0.974 | S. cerevisiae deletion strains, locus YKL190W, strain CNB1, stronger effect = lower value 0.996 | S. cerevisiae deletion strains, locus YKR001C, strain vps1, stronger effect = lower value 0.961 | S. cerevisiae deletion strains, locus YLR039C, strain RIC1, stronger effect = lower value 0.965 | S. cerevisiae deletion strains, locus YLR058C, strain SHM2, stronger effect = lower value 0.992 | S. cerevisiae deletion strains, locus YLR102C, strain apc9, stronger effect = lower value 0.976 | S. cerevisiae deletion strains, locus YLR113W, strain HOG1, stronger effect = lower value 0.986 | S. cerevisiae deletion strains, locus YLR262C, strain YPT6, stronger effect = lower value 0.999 | S. cerevisiae deletion strains, locus YLR268W, strain sec22, stronger effect = lower value 0.994 | S. cerevisiae deletion strains, locus YLR330W, strain CHS5, stronger effect = lower value 0.991 | S. cerevisiae deletion strains, locus YLR342W, strain FKS1 (second series), stronger effect = lower value 0.963 | S. cerevisiae deletion strains, locus YLR371W, strain rom2, stronger effect = lower value 0.964 | S. cerevisiae deletion strains, locus YLR418C, strain cdc73, stronger effect = lower value 1.03 | S. cerevisiae deletion strains, locus YML016C, strain PPZ1, stronger effect = lower value 0.991 | S. cerevisiae deletion strains, locus YML032C, strain rad52, stronger effect = lower value 0.942 | S. cerevisiae deletion strains, locus YML124C, strain tub3, stronger effect = lower value 0.984 | S. cerevisiae deletion strains, locus YMR078C, strain ctf18, stronger effect = lower value 0.964 | S. cerevisiae deletion strains, locus YMR223W, strain ubp8, stronger effect = lower value 0.949 | S. cerevisiae deletion strains, locus YMR263W, strain SAP30, stronger effect = lower value 1 | S. cerevisiae deletion strains, locus YMR307W, strain GAS1, stronger effect = lower value 0.788 | S. cerevisiae deletion strains, locus YNL067W, strain RPL9B, stronger effect = lower value 1.01 | S. cerevisiae deletion strains, locus YNL128W, strain TEP1, stronger effect = lower value 1 | S. cerevisiae deletion strains, locus YNL153C, strain GIM3, stronger effect = lower value 1.03 | S. cerevisiae deletion strains, locus YNL183C, strain NPR1, stronger effect = lower value 0.92 | S. cerevisiae deletion strains, locus YNL233W, strain BNI4, stronger effect = lower value 1.01 | S. cerevisiae deletion strains, locus YNL250W, strain rad50, stronger effect = lower value 0.978 | S. cerevisiae deletion strains, locus YNL271C, strain bni1, stronger effect = lower value 0.976 | S. cerevisiae deletion strains, locus YNL298W, strain CLA4, stronger effect = lower value 0.972 | S. cerevisiae deletion strains, locus YNL307C, strain MCK1, stronger effect = lower value 0.945 | S. cerevisiae deletion strains, locus YNL322C, strain KRE1, stronger effect = lower value 0.995 | S. cerevisiae deletion strains, locus YNR052C, strain pop2, stronger effect = lower value 0.957 | S. cerevisiae deletion strains, locus YOL006C, strain TOP1, stronger effect = lower value 0.951 | S. cerevisiae deletion strains, locus YOL012C, strain htz1 1.44 | S. cerevisiae deletion strains, locus YOL147C, strain pex11, stronger effect = lower value 0.981 | S. cerevisiae deletion strains, locus YOR061W, strain CKA2, stronger effect = lower value 0.972 | S. cerevisiae deletion strains, locus YOR069W, strain VPS5, stronger effect = lower value 0.989 | S. cerevisiae deletion strains, locus YOR136W, strain idh2, stronger effect = lower value 0.969 | S. cerevisiae deletion strains, locus YOR144C, strain elg1, stronger effect = lower value 0.976 | S. cerevisiae deletion strains, locus YOR184W, strain ser1, stronger effect = lower value 0.973 | S. cerevisiae deletion strains, locus YOR231W, strain MKK1, stronger effect = lower value 0.968 | S. cerevisiae deletion strains, locus YOR316C, strain cot1, stronger effect = lower value 0.978 | S. cerevisiae deletion strains, locus YPL055C, strain LGE1, stronger effect = lower value 1.01 | S. cerevisiae deletion strains, locus YPL241C, strain CIN2, stronger effect = lower value 0.994 | S. cerevisiae deletion strains, locus YPL256C, strain CLN2, stronger effect = lower value 0.963 | S. cerevisiae deletion strains, locus YPR119W, strain clb2, stronger effect = lower value 0.981 | S. cerevisiae deletion strains, locus YPR141C, strain kar3, stronger effect = lower value 0.98 | S. cerevisiae deletion strains, locus YPR163C, strain tif3, stronger effect = lower value 0.974 | S. cerevisiae deletion strains, locus YPR167C, strain met16, stronger effect = lower value 0.984 | S. cerevisiae deletion strains, strain wtn01, stronger effect = lower value 0.978 | S. cerevisiae strains, strain wild type, stronger effect = lower value 0.982
